For 9 molecules, z-score and composite z-score results are on record in PubChem BioAssay.

Assay [1] can be described thus: E. coli DRC41 culture turbidity changes, primary screen, E. coli filamentation inducer project, strain DRC41, OD650, 48 h (AID 1152).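 Note: E. coli MC1000 strain DRC41 lacking acrAB efflux pump and sulA.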 Conditions: E. coli DRC41 (acrAB sulA), higher = more signal, called active from +8 up or from −8 down.
The nature of assay [2]: small-molecule binders of probe aLefty1, primary screen, biochemical, small-molecule microarray, 635/667 nm fluorescence (AID 1153).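 Note: score merges spot fluorescence with signal-to-noise ratio from the scanned slide images.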 The settings on record: higher = more signal.
The nature of assay [3]: PSAC antagonists in infected red cells, primary screen, cell-based, P. falciparum Indochina, OD700, 1 h (AID 1154). The settings on record: P. falciparum Indochina infected RBC osmotic lysis, higher = more signal, called active from +8 up or from −8 down.
A short description of assay [4]: PSAC antagonists in infected red cells, primary screen, cell-based, P. falciparum Indochina, OD700, 2 h (AID 1155).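 Note: lysis reports solute entry through the parasite surface anion channel PSAC; channel blockers reduce lysis of infected cells.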 The settings on record: P. falciparum Indochina infected erythrocytes, osmotic lysis OD700; higher = more signal, called active from +8 up or from −8 down.
Assay [5] can be described thus: osmotic lysis modulators in infected erythrocytes, primary screen, PSAC antagonist project, cell-based, P. falciparum Indochina, OD700, 3 h (AID 1156). Conditions: higher = more signal, called active from +8 up or from −8 down.
Assay [6] can be described thus: PSAC antagonists in infected red cells, primary screen, cell-based, P. falciparum Indochina, OD700, 18 h (AID 1157). Conditions: P. falciparum Indochina infected erythrocytes, osmotic lysis OD700, 18 h; higher = more signal, called active from +8 up or from −8 down.
Assay [7] in a line: modulators of S6 phosphorylation in cells, primary screen, cell-based, A549, cytoblot, luminescence, serum-stimulated (AID 1158).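 Note: serum-stimulated A549 lung adenocarcinoma cells; signal is phosphorylated S6 detected by cytoblot immunostaining with HRP secondary.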 Conditions: A549 phospho-S6 cytoblot, 5 h, higher = more signal.
The target of assay [8] is NADPH oxidase 2 (Homo sapiens) (UniProt P04839). Description: NOX2-dependent H2O2 signal modulators, primary screen, NOX inhibitor project, cell-based, HEK293-NOX2, PMA-stimulated, Amplex Red fluorescence (AID 1159). Note: test concentration not given here. Conditions: 45 min, higher = more signal, called active from +8 up or from −8 down.
Assay [9] concerns the target NADPH oxidase 4 (Homo sapiens) (UniProt Q9NPH5). In words: NOX4-dependent H2O2 signal modulators, primary screen, NOX inhibitor project, cell-based, HEK293-NOX4, tetracycline-induced, Amplex Red fluorescence (AID 1160). The settings on record: 45 min, higher = more signal, called active from +8 up or from −8 down.
For assay [10], the target named is NADPH oxidase 5 (Homo sapiens) (UniProt Q96PH1). Description: NOX5-dependent H2O2 signal modulators, primary screen, NOX inhibitor project, cell-based, HEK293-NOX5, Amplex Red fluorescence (AID 1161). The settings on record: HEK293-NOX5, ionomycin, 45 min, higher = more signal.
A short description of assay [11]: A549 cell viability effects, profiling panel, calcein-AM fluorescence, 48 h, basal (AID 1162). Note: test concentration not given here. The settings on record: higher = more signal.
A short description of assay [12]: adipocyte viability effects, profiling panel, cell-based, 3T3-L1 adipocytes, calcein-AM fluorescence, 48 h, basal (AID 1163). Note: test concentration not given here. Conditions: 3T3-L1 adipocytes viability, higher = more signal.
The nature of assay [13]: HepG2 cell viability effects, profiling panel, calcein-AM fluorescence, 48 h, basal (AID 1164). Note: test concentration not given here. The settings on record: higher = more signal.
Assay [14] is described as follows: MM1S cell viability effects, profiling panel, calcein-AM fluorescence, 48 h, basal (AID 1165).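 Note: viability of MM1S multiple myeloma cells under basal unstimulated conditions; test concentration not given here.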 Conditions: higher = more signal.
Assay [15] in a line: basal RPMI8226 viability, no added stimulus, profiling panel, cell-based, calcein-AM fluorescence, 48 h, PK04 Diversity Set (AID 1166).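 Note: cells grown under basal conditions without added stimulus; test concentration not given here.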 Conditions: RPMI8226 myeloma viability, higher = more signal.
Assay [16] can be described thus: basal HepG2 mitochondrial membrane potential changes, profiling panel, cell-based, JC-1 fluorescence, 24 h, 100 nL compound (AID 1167). Note: test concentration not given here. The settings on record: higher = more signal.
Assay [17] in a line: basal 3T3-L1 adipocyte mitochondrial potential changes, profiling panel, cell-based, JC-1 fluorescence, 3T3-L1 adipocytes, 24 h, 100 nL compound (AID 1168). Note: test concentration not given here. Conditions: JC-1 mitochondrial fluorescence, higher = more signal, called active from +8 up or from −8 down.
Assay [18] can be described thus: basal RPMI8226 mitochondrial membrane potential changes, profiling panel, cell-based, JC-1 fluorescence, 24 h, 100 nL compound (AID 1169). Note: test concentration not given here. The settings on record: RPMI8226 myeloma, JC-1 mitochondrial potential fluorescence, higher = more signal.
A short description of assay [19]: basal MM1S mitochondrial membrane potential changes, profiling panel, cell-based, JC-1 fluorescence, 24 h, 100 nL compound (AID 1170). Note: test concentration not given here. The settings on record: higher = more signal.
Assay [20] is described as follows: A549 lung cancer cell viability effects, profiling panel, resazurin fluorescence, 24 h, PK04 Diversity Set (AID 1171). Note: test concentration not given here. The settings on record: higher = more signal, called active from +8 up or from −8 down.

Molecules are shown by their SMILES. Active and inactive are the calls of the source.

NADPH oxidase 4 (Homo sapiens), sequence (Q9NPH5 whole entry, looked up): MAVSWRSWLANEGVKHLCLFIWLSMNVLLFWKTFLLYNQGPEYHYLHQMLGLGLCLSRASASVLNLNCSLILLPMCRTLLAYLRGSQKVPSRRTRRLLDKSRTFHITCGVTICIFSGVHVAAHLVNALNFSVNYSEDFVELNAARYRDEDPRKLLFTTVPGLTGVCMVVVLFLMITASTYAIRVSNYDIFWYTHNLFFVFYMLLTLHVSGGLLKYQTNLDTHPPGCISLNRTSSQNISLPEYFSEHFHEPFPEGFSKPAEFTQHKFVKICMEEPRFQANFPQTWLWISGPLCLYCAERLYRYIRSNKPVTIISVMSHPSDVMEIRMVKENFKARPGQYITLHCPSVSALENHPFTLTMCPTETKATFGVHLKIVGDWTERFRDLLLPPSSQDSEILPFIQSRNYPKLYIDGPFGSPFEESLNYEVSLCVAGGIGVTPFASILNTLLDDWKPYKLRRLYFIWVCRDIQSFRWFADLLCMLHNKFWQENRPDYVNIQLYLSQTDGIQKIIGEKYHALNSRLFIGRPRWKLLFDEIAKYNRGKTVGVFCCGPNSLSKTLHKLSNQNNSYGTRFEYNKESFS
NADPH oxidase 5 (Homo sapiens), sequence (Q96PH1 whole entry, looked up): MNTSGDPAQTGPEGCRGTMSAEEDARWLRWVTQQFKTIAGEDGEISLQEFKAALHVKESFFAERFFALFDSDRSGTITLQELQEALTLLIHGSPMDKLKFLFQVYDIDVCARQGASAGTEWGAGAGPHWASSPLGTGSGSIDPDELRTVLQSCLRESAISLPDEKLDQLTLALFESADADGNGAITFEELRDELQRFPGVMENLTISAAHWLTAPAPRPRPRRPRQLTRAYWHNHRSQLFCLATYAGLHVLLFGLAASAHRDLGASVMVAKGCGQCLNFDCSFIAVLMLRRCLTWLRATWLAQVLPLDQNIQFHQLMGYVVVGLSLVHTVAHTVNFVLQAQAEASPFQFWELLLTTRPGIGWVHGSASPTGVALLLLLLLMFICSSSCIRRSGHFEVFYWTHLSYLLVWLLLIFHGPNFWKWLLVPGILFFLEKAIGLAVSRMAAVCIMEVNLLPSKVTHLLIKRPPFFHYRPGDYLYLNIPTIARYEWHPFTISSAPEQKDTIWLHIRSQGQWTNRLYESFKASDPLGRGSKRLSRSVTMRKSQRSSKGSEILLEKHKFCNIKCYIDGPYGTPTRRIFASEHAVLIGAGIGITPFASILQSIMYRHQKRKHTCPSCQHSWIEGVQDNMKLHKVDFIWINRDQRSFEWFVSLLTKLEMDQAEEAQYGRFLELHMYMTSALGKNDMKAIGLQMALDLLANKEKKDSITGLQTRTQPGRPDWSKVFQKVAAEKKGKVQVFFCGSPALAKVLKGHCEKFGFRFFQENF
NADPH oxidase 2 (Homo sapiens), sequence (P04839 whole entry, looked up): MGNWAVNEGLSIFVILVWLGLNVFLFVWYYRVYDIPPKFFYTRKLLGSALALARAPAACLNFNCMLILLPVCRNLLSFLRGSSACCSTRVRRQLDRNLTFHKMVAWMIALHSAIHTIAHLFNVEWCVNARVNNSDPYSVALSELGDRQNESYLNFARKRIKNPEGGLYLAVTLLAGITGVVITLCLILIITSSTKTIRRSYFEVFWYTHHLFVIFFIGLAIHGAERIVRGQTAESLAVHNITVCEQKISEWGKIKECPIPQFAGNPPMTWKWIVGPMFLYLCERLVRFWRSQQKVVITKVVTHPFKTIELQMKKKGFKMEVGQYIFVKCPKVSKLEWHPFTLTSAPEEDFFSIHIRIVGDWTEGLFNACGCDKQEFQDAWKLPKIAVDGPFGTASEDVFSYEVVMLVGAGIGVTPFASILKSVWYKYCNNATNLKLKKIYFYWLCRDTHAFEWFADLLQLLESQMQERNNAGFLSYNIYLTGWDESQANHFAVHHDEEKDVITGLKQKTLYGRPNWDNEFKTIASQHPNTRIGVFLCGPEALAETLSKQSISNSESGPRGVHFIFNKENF

As for `C=C[C@H](C)[C@H](O)c1ccc(OCCO)cc1`, the z-score in [1] was 1.05 (inactive); in assay [3], 1.09 (inactive); in assay [4] it was 0.521 (inactive); in [5], 1.62 (inactive); in assay [6] it was 0.402 (inactive); in [7] it was 0.156. In addition, the z-score in assay [8] was 0.218 (inactive); in assay [9] it was -0.187 (inactive); in assay [10], -0.112; in [11], -0.001; in [12] it was 0.557; in assay [13], -0.548. Also, the z-score was 1.17 in assay [14]; -0.484 in assay [15]; 0.221 in assay [16]; -0.721 (inactive) in [17]; -0.238 in assay [18]; -0.339 in assay [19]. Besides, in assay [20], the z-score was -0.276 (inactive). Also, the composite z-score in assay [2] was -0.553.
On to `COc1ccc([Si](C)(C)[C@@H]2[C@@H](CC(=O)N3Cc4ccccc4C[C@H]3CO)O[C@]3(C(=O)N(Cc4cccc(N5C(=O)COc6ccccc65)c4)c4ccccc43)[C@H]2C)cc1`, for which the z-score in assay [1] was 2.59 (inactive); in assay [3], 4.94 (inactive); in assay [4], 1.18 (inactive); in assay [5], -0.0434 (inactive); in assay [6], 0.208 (inactive); in assay [7], 4.59. Further, the z-score in [8] is -0.387 (inactive); in assay [9], 0.518 (inactive); in assay [10], 0.827; in assay [11] it was 0.196; in [12] it was 1.34; in assay [13] it was 0.553. For the same molecule, the z-score in assay [14] was -0.296; in [15] it was -1.47; in assay [16], 0.411; in assay [17], 1.52 (inactive); in assay [18], -1.17; in assay [19], -0.974. Moreover, the z-score in assay [20] is -0.751 (inactive). Besides, in assay [2], the composite z-score is -0.286.
As for `C=CCC(OC(C)=O)[C@@H]1[C@@H](N(Cc2cc3ccccc3o2)C(=O)c2ccc(C)cc2)c2cc(OCCCO)ccc2N1C(=O)c1ccc(-c2ccccc2)cc1` (stereo not given in full), the z-score in [1] is 1.33 (inactive); in assay [3], 1.8 (inactive); in assay [4] it was 0.345 (inactive); in assay [5], -1.06 (inactive); in assay [6], 0.115 (inactive); in assay [7], 4.08. Also, the z-score in assay [8] was -1.59 (inactive); in [9] it was 0.768 (inactive); in assay [10], 2.25; in assay [11], 2.54; in assay [12] it was 1.34; in assay [13] it was 1.8. In addition, the z-score in assay [14] is 0.217; in assay [15] it was 1.46; in assay [16] it was 2.87; in assay [17], -0.314 (inactive); in assay [18], 0.614; in assay [19] it was -0.763. Also, in [20], the z-score was 0.875 (inactive). Also, the composite z-score in assay [2] was -0.519.
For the molecule `CN(C)CCCCCCNC(=O)[C@@H]1C[C@@H]2C(=O)NCC(=O)N2[C@@H]1c1cccc(OCCO)c1`, the z-score was 0.492 (inactive) in assay [1]; 2.11 (inactive) in assay [3]; 0.109 (inactive) in assay [4]; 2.28 (inactive) in assay [5]; 0.253 (inactive) in assay [6]; 0.0964 in assay [7]. Moreover, the z-score was 0.438 (inactive) in [8]; 0.611 (inactive) in assay [9]; 0.6 in assay [10]; -0.129 in assay [11]; -0.215 in [12]; -0.225 in [13]. Moreover, the z-score in assay [14] was 0.0864; in assay [15], 1.45; in assay [16], -0.305; in assay [17] it was -0.0086 (inactive); in assay [18], -0.12; in assay [19], -0.659. Besides, the z-score in assay [20] is -0.427 (inactive). Moreover, the composite z-score in assay [2] was determined as 0.169.
For `O=C1O[C@H](c2ccccc2)[C@H](c2ccccc2)N2[C@H]1[C@@H](C(=O)N1CCCCCCC1)[C@]1(C(=O)Nc3ccc(C#CC4=CCCCC4)cc31)[C@H]2c1ccc(O)cc1`, the z-score in assay [1] is -0.306 (inactive); in [3] it was 0.123 (inactive); in [4], -0.131 (inactive); in assay [5], 0.0311 (inactive); in [6], 0.482 (inactive); in assay [7], -0.0408. Also, the z-score in [8] was 0.855 (inactive); in assay [9], 0.494 (inactive); in assay [10] it was 0.322; in assay [11], -0.674; in assay [12], 1.01; in assay [13] it was -0.0827. Besides, the z-score in assay [14] is -0.181; in assay [15], -0.773; in [16], -1.28; in assay [17], 0.634 (inactive); in [18], -0.179; in assay [19], -1.28. Further, the z-score in assay [20] was 0.327 (inactive). Further, in assay [2], the composite z-score turned out to be 3.07.
For the molecule `C=CC[C@@]1(C(N)=O)N=C(c2ccc(OCCCO)cc2)O[C@@H]1c1ccccc1N=[N+]=[N-]`, the z-score in assay [1] was 1.3 (inactive); in [3] it was 32.8 (active); in assay [4], 32.6 (active); in [5] it was 4.04 (inactive); in assay [6] it was 3.37 (inactive); in [7], 0.305. Also, the z-score is 0.039 (inactive) in [8]; -0.164 (inactive) in assay [9]; -1.76 in assay [10]; 1.38 in [11]; 1.01 in assay [12]; 0.314 in assay [13]. Besides, the z-score in assay [14] was -0.35; in assay [15] it was -0.0394; in assay [16] it was -0.00877; in [17] it was 0.875 (inactive); in assay [18], -0.327; in assay [19] it was 0.759. The z-score in [20] is 1.02 (inactive). In [2], the composite z-score turned out to be 0.355.
Turning to `C/C=C/[C@H](CCn1cc([C@H](O)c2ccccc2)nn1)[Si](C)(C)c1ccc(OC)cc1`, the z-score was -0.356 (inactive) in assay [1]; 5.6 (inactive) in [3]; 0.755 (inactive) in assay [4]; 0.39 (inactive) in assay [5]; 0.13 (inactive) in assay [6]; 0.293 in [7]. For the same molecule, the z-score in [8] is 0.576 (inactive); in [9] it was -0.0887 (inactive); in [10], -2.11; in [11], -0.0186; in assay [12] it was -0.358; in [13] it was -0.689. In addition, the z-score is -1.58 in assay [14]; -1.43 in assay [15]; -1.4 in assay [16]; 0.644 (inactive) in assay [17]; -0.569 in [18]; -0.629 in assay [19]. The z-score in assay [20] was 0.22 (inactive). The same molecule showed a composite z-score in assay [2] of 0.0038.
With `COC(=O)[C@@]1(Cc2ccc(OC)cc2)[C@H]2c3cc(C(=O)N4CCCC4)n(CCc4ccccn4)c3C[C@H]2CN1C(=O)c1ccccc1`, the z-score in [1] was -1.76 (inactive); in assay [3], 1.15 (inactive); in [4], 0.453 (inactive); in [5], 0.924 (inactive); in assay [6], 0.518 (inactive); in assay [7] it was 0.958. Besides, the z-score was 0.48 (inactive) in [8]; -2.11 (inactive) in assay [9]; -3.82 in assay [10]; -0.991 in assay [11]; 1.13 in assay [12]; -0.946 in assay [13]. The z-score was 0.0275 in [14]; -1.7 in [15]; 1.1 in assay [16]; -1.59 (inactive) in assay [17]; -0.161 in [18]; 0.00382 in assay [19]. In addition, the z-score in assay [20] is -0.201 (inactive). Besides, the composite z-score in [2] came out at 0.496.
Turning to `COCCOC(=O)N1C(=O)[C@@]2(c3cc(C#CC4=CCCCC4)ccc31)[C@H](C(=O)N1CCN(c3ncccn3)CC1)[C@H]1C(=O)O[C@H](c3ccccc3)[C@H](c3ccccc3)N1[C@@H]2c1ccc(OCCO)cc1`, the z-score is -0.0557 (inactive) in assay [1]; 5.23 (inactive) in assay [3]; 1.85 (inactive) in [4]; 0.251 (inactive) in [5]; 0.657 (inactive) in assay [6]; 0.212 in assay [7]. Further, the z-score in assay [8] is 0.977 (inactive); in assay [9], 0.645 (inactive); in assay [10], 0.934; in assay [11], -0.167; in assay [12] it was 0.937; in assay [13] it was -0.247. Further, the z-score in [14] was -1.05; in [15] it was -0.812; in [16], -0.203; in assay [17] it was 1.59 (inactive); in assay [18] it was -0.606; in [19], -0.822. In addition, in assay [20], the z-score was 0.532 (inactive). The molecule also returned a composite z-score in [2] of 0.894.
